High-throughput results deposited in PubChem BioAssay by ICCB-Longwood Screening Facility, Harvard Medical School.
AID504770: E. coli YBA685 growth inhibition, screen for V. cholerae RctB inhibitors; E. coli YBA685 rctB-dependent plasmid, OD600 growth, 3 h; hits give low values; z-score (test concentration not listed); 130,000 compounds, 0.27% hits; AID 504770; in the data active = z-score below about -2, passing the limit was not always enough
MbtI inh: blocks the Mycobacterium tuberculosis siderophore enzyme MbtI. purified MbtI enzyme, fluorescence intensity read-out. 100,000 compounds, 0.89% hits. inhibition, % (no concentration beside the values). P9WFX0; in the data active = inhibition mostly above about 56%, no sharp cut-off; inactive = mostly below about 77%
MenB inh: blocks the Mycobacterium tuberculosis MenB enzyme | P9WNP5 | MenB enzyme assay, absorbance read-out | inhibition, % (test concentration not listed) | 100,000 compounds, 0.43% hits | AID 540299; in the data active = inhibition above about 21%, passing the limit was not always enough
Target sequence (P9WNP5 whole entry, looked up): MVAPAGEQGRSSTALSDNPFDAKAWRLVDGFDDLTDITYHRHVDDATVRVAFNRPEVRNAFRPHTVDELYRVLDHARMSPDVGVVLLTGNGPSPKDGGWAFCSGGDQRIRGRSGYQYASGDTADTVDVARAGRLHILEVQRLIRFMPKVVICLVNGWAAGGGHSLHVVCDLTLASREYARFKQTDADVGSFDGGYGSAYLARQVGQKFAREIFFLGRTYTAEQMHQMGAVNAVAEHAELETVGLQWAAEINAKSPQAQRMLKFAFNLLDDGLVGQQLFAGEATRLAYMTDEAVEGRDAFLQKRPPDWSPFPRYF
PV pol inh: inhibitors of poliovirus RNA polymerase binding and polymerization; poliovirus polymerase elongation, fluorescence polarization; hits give low values; % elongation, % (compound at 16.7 µg/mL); 150,000 compounds, 0.66% hits; AID 588519; in the data active = % elongation below about 90%
Numbers stand for hits; i = inactive; nt = not tested or not shown; ! = a repeat was not active. The list is not random: actives were taken first. Their share in the collection is about 1.4%.

SMILES	AID504770	MbtI inh	MenB inh	PV pol inh
COc1cc(CC(=O)Nc2cc(Cl)ccc2Sc2nncn2C)cc(OC)c1OC	i	i	i	i
O=c1c(Cl)c(NCCc2ccccc2)cnn1-c1nc2ccccc2o1	i	nt	nt	nt
Fc1ccc2nc(NCc3ccccc3)sc2c1	i	i	i	84
O=C(O)C1CCCN(CCc2ccccn2)C1 (stereo unspecified)	i	i	i	i
CC(C)c1ccc(NC(=S)Sc2ccc(F)cc2F)cc1	i	65	i	i
Cc1cc(NC(=S)N(C)C)ccc1Br	i	96.2	i	i
COc1ccc(CC(=O)O)cc1F	i	i	i	i
C=CCn1c(CSCc2ccc(F)cc2)n[nH]c1=S	i	64	i	i
CC(C)Cn1c(SCc2nnc(-c3cccs3)o2)nc(O)cc1=O	i	i	i	83
O=C(Nc1ccccc1C(F)(F)F)c1cnc2ccccn2c1=O	i	i	i	i
COCC(=O)Nc1ccccc1C(C)C	i	i	i	i
BrCC12CC3CC(CC(C3)C1)C2	i	nt	nt	nt
COc1ccc2nc(N=C(N)N)nc(C)c2c1	i	nt	i	65.0
Cc1cc(OCCNCCN)cc(C(C)C)c1	i	i	i	i
Cc1ccc(C)c(N2CCN(C(=O)Nc3cn(CC(C)C)c(=O)c4ccccc34)CC2)c1	nt	nt	nt	77
CC(=O)N1c2ccccc2C(=O)C1Sc1nc(C)cc(C)n1 (stereo unspecified)	i	i	i	i
COc1ccc(C2=NN(C(=O)CNc3cccc4ccccc34)C(c3ccco3)C2)cc1 (stereo unspecified)	i	i	i	i
CCn1c(COc2cccc(C)c2)nnc1SCC(=O)NC(C)(C)C	i	i	41.0	i
O=C(Cc1c(O)c2ccccc2oc1=O)c1cc2ccccc2o1	i	nt	nt	nt
CCN1CCN(CCCNC(=O)c2cc3c(=O)n(C)c4ccccc4c3s2)CC1	nt	nt	nt	74
CC1CC(C)CN(CCN)C1 (stereo unspecified)	i	i	52	i
Cc1sc2nc(CC#N)[nH]c(=O)c2c1C	i	i	nt	i
Clc1ccc(Nc2nnns2)cc1	i	58.8	i	i
O=S(=O)(c1ccccc1C(F)(F)F)N1CCNCC1	i	i	i	i
Cc1cccc(Nc2nc3nonc3nc2Cl)c1	i	nt	i	48
SMILES	AID504770	MbtI inh	MenB inh	PV pol inh
CCCCC1CCC(CCCC(C)CCC(=O)O)CC1 (stereo unspecified)	nt	nt	nt	89.0
CCC(Nc1ccc(Br)cc1)C(=O)N/N=C/c1ccco1 (stereo unspecified)	i	i	i	i
O=C(O)C1C2C=CC(C2)C1C(=O)NCc1cccs1 (stereo unspecified)	i	i	23	i
S=C1CSc2ccccc2N1	i	77.7	i	i
CCCCCCCc1c(C#N)c(N)[nH]c(=S)c1C#N	i	97	i	69
O=c1oc2cc(Cl)c(O)c(Cl)c2s1	i	99	i	i
Cc1cc2ccccc2n1-c1ccc(C(=O)N2CCC(C(=O)N(C)Cc3ccccc3)CC2)s1	i	i	i	i
CCN1C(=O)N(c2ccccc2)P(=S)(N2CCCC2)c2cc3c(cc21)OCCO3 (stereo unspecified)	i	90	i	87
O=C(N=C=S)c1ccc2ccccc2c1	i	i	i	75
O=c1[nH]snc1N1CCOCC1	i	i	nt	nt
Cc1cc(=S)[nH]c2ccccc12	i	61	i	i
OC(c1ccc(Cl)cc1)C(O)c1nc2ccccc2[nH]1 (stereo unspecified)	i	i	i	i
Nc1cc(-c2ccccc2)c2ccccc2n1	-2.2	nt	i	i
CCN(CC)Cc1nc2sc(C)c(C)c2c(=S)[nH]1	i	80	i	i
Cn1c(SCC(=O)NN)nc2ccccc21	i	i	i	i
CCC(=O)N1CCN(c2cc(Cl)ccc2C)CC1	i	i	i	i
Fc1ccc(-c2nnc(Cl)c3ccccc23)cc1F	i	i	nt	i
CC1=C(C(=O)Nc2ccc(C)cc2)C2(CCCCCC2)OC1=O	i	i	i	i
c1ccc(-n2nnnc2SSc2nnnn2-c2ccccc2)cc1	i	59	i	i
COc1ccc(OC)c(CNC(=O)Nc2cn(CC(C)C)c(=O)c3ccccc23)c1	nt	nt	nt	25
COC(CNc1ncnc2sc(-c3ccccc3)cc12)OC	i	79.8	i	i
CN(C)CCNC(=O)c1ccc(Br)s1	i	i	i	89
Cc1ccc(NC(=O)CCC(=O)c2cccs2)cc1	i	i	i	i
COc1ccc(CCNC2=CC(=O)OC23CCCCC3)cc1OC	i	nt	i	72
O=C1c2ccccc2C(=O)N1SSN1C(=O)c2ccccc2C1=O	i	i	i	85
SMILES	AID504770	MbtI inh	MenB inh	PV pol inh
COc1nc(NC(=O)NS(=O)(=O)Nc2cccc3cccnc23)nc(OC)n1	i	i	i	79
COC(=O)C1=C(CSc2nnc(N)s2)NC(=O)NC1c1cccc(OC)c1 (stereo unspecified)	i	i	i	i
NNc1nc2ccccc2[nH]c1=S	-3.2	i	i	i
NNc1nc(-c2ccccc2)c2ccccc2n1	i	nt	nt	nt
CC(C)c1ccc(N2C(=O)Cc3c2nc(N)c2c(N)nc(N4CCCC4)c(C#N)c32)cc1	i	i	i	i
CCN(CC)NC(=S)Nc1ccccc1	i	i	i	i
Cc1ccc(NC2=C(c3ccc(C(F)(F)F)cc3)C(=O)c3ccccc32)cc1C	nt	nt	nt	81.0
O=C(O)CCCS(=O)(=O)c1ccccc1	i	i	35	i
CC(=O)N1CCN(c2nc(N)c3c(N)nc4c(c3c2C#N)CC(=O)N4C)CC1	i	i	i	18
CC1(C)CC(=O)c2c(nn(-c3ccccc3)c2N)C1	i	i	i	i
CCn1c(-c2ccccc2)c(C(=O)Cn2cc(C)sc2=N)c2ccccc21	i	i	i	i
O=C1CSC(=S)N1/N=C/c1cc(Br)cc(Br)c1O	i	i	i	90
CC(C)(C)c1ccc(C(=O)Nc2c(C(=O)c3ccc(F)cc3)oc3ccccc23)cc1	nt	nt	nt	i
CN(C)c1nc(N(C)C)n(-c2ccccc2)n1	i	nt	nt	nt
Cc1cc(C)cc(CC(CC(=O)O)C(=O)NCc2ccccc2)c1 (stereo unspecified)	i	nt	i	i
COc1cccc(CN(C)C(=O)c2ccc3c(c2)NC(=O)CS3)c1	i	i	i	i
CC1Sc2ccc(C(=O)NCc3ccccn3)cc2NC1=O (stereo unspecified)	i	87	i	87
O=C1c2ccccc2C(=O)C2(O)OCCOC12O (stereo unspecified)	i	i	i	90.0
COC(=O)c1c(-c2cccs2)csc1NC(=O)c1cc(OC)cc(OC)c1	nt	nt	nt	71
NC(=O)c1cc(S(=O)(=O)NCc2ccccc2)cs1	nt	nt	nt	-12
CC(Nc1nc2ccccc2n1C)c1cc(Cl)ccc1O (stereo unspecified)	i	nt	nt	nt
O=C(Cc1c(F)cccc1Cl)NCCCn1ccnc1	i	i	40.5	i
Cc1ccc(CSc2nc(N)cc(N)n2)cc1	i	i	36	i
COc1ccccc1CC(=O)Nc1cccc(C)n1	i	i	40	i
CCn1c(COc2ccc(C)cc2)nnc1SCC(=O)N1CCCc2ccccc21	i	i	i	i
Cn1c(C2CCCCC2)nc2ccccc21	i	i	28	i
Cc1ccc2nc(NC(=O)c3ccc(=O)[nH]c3)sc2c1	i	i	i	i
Nc1nonc1/C(=N/O)N1CCCC1	i	i	i	i
